Shown are actives, neighbours in structure and some others; about 5.3% of the full set was active somewhere.
Tau fluor cs: counter-screen for tau fibril formation inhibitors | tau K18 P301L Alexa594 fluorescence, heparin fibrillization | Potency, µM (series often up to 57.7 µM) | 0.93% of 280,000 active; note: nearly all actives have a fitted effect of over 55% in size
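Human tau K18 P301L (15 uM unlabeled, 0.24 uM Alexa 594-labeled) in 100 mM sodium acetate pH 7 with 20 uM heparin, 6 hr at 37 C. ThT 30 uM added, 1 hr ambient; Alexa 594 FP and total fluorescence read at 555/632 nm.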
FBPA coupling cs: coupling enzyme interference in Giardia aldolase counter-screen; coupling enzyme system counterscreen, AmpLite Red fluorescence; activity change, negative = inhibition, % at 58.2 µM, hits read low; 0.67% of 290,000 active; in the data active = activity change below about -30%
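Compounds tested against the coupling enzymes alone at 57.5 uM final; readout was AmpLite Red fluorescence (525/598 nm) after 20 min at RT.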
Tau ThT inhib: inhibitors of human tau fibril formation, thioflavin T binding; recombinant tau K18 P301L (four-repeat tau fragment), heparin-induced fibrillization, ThT fluorescence; 2.1% of 270,000 active; Potency, µM (top dose mostly 57.4 µM), actives largely listed as inhibitors; AID 1460; note: nearly all actives have a fitted effect of over 55% in size
Target sequence (P10636 561-689 P618L limits assumed): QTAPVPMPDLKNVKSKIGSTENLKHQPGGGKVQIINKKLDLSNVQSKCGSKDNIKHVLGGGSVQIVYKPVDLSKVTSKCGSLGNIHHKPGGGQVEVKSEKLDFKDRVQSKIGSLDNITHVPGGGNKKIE
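Heparin-induced fibrillization of the P301L-mutant K18 repeat-domain fragment of human tau was followed by ThT binding in quantitative high-throughput format.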
Sfp PPTase inh: blocks B. subtilis Sfp PPTase activity | Biochemical Sfp PPTase activity, qHTS | 3.5% of 310,000 active | Potency, µM, most hits filed as inhibitors | AID 1490 | Q9F4F7;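 note: the enzyme is Sfp with the accession as filed and its product quenches rhodamine fluorescence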
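Fluorescence-quenching assay with 15 nM Sfp, 5 uM rhodamine-CoA and 12.5 uM BHQ-2-labelled ybbR peptide in pH 7.6 Hepes/MgCl2 buffer. Enzyme was pre-incubated with compound for 15 min at room temperature. Rate was taken from the 30-min fluorescence change (525/598 nm).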
KDM4E inh: JMJD2E (human) inhibition; JMJD2E catalytic domain, FDH-coupled NADH fluorescence (FDH is formaldehyde dehydrogenase); B2RXH2; Potency, µM (doses to about 57.1 µM), usual class: inhibitors; 1.6% of 230,000 active; active = well fitted inhibition curve with a large enough effect, not every such curve was filed as active; inconclusive = small, poorly fitted or top-dose-only effect, or another doubt; inactive = no such curve, though single readings can be large or run the other way; note: nearly all actives have a fitted effect of over 50% in size
Target sequence (B2RXH2 1-337 limits assumed): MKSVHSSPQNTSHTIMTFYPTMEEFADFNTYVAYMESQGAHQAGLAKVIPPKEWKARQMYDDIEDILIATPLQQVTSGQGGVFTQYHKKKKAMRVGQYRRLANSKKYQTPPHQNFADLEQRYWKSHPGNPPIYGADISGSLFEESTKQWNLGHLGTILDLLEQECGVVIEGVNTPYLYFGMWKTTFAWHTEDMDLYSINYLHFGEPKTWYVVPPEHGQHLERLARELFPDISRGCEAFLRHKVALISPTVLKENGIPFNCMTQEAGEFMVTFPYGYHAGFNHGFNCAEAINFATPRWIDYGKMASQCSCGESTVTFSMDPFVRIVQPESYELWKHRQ
Tau fibril FP: blocks human tau fibril formation measured by polarization; Potency, µM (titrated, usually from 57.7 µM), usual class: inhibitors; P10636; K18 P301L tau heparin fibrillization, Alexa594 FP, 6 h; 0.39% of 280,000 active; note: nearly all actives have a fitted effect of over 55% in size
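Human tau K18 […] P301L fragment, 15 uM unlabeled plus 0.24 uM Alexa 594-labeled tau (final), with compound and 20 uM heparin in 100 mM sodium acetate pH 7; 6 hr at 37 C, then Alexa 594 FP read.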
Each line names hits and unclear results; the compound was inactive in the other large screens; ! = not confirmed by another sample; [ ] = another dose, or the depositor's remark. Unless noted, calls come from the whole dose curve; as a rule, active = well fitted curve in the direction sought with a large enough effect; inconclusive = small, poorly fitted or top-dose-only effect, or another doubt; inactive = no such curve, though single readings can be large; an effect the other way counts as inactive or inconclusive.

O=C(CSc1nc(-c2ccc(F)cc2)[nH]c1-c1ccc(F)cc1)Nc1ccc2c(c1)OCCO2	Tau fluor cs 8.91µM[quencher], Tau ThT inhib inconclusive (no result: FBPA coupling cs, Sfp PPTase inh, KDM4E inh)
COCCNc1ccnc(-c2ccccc2CN(C)C)n1	none
COc1ccc(C(=O)N2CCC[C@@]3(CCN(c4ccccc4)C3)C2)cc1	none (no result: Tau fluor cs, Tau ThT inhib, KDM4E inh, Tau fibril FP)
CCOCC(=O)Nc1nnc(COc2ccc(Cl)cc2)s1	Tau ThT inhib inconclusive, Sfp PPTase inh 28µM
CC1=C(C(N)=O)C(c2ccc(C)cc2)n2nc(SCc3ccccc3)nc2N1 (centres undefined)	none (no result: FBPA coupling cs, Sfp PPTase inh, KDM4E inh)
COc1ccc(/C=N/N2C(C)CCCC2C)cc1O (centres undefined)	none (no result: Tau fluor cs, Tau ThT inhib, KDM4E inh, Tau fibril FP)
CC(C)(C)OC(=O)NCCc1n[nH]c(=S)o1	Sfp PPTase inh 79µM
Cc1ccc(/C=C/C(=O)N2CCCC(C(N)=O)C2)o1 (centres undefined)	Sfp PPTase inh 18µM
Cc1ccc(NC(=S)Nn2cnnc2)cc1	Tau ThT inhib inconclusive, Sfp PPTase inh 8.9µM
C[n+]1cccc2c(Br)ccc([O-])c21	Tau fluor cs inconclusive, FBPA coupling cs -69.0, Tau ThT inhib 14.1µM, Sfp PPTase inh 56.2µM, KDM4E inh inconclusive, Tau fibril FP inconclusive
O=C1CC(=O)N(Cc2cccs2)C(=O)N1	Tau ThT inhib 20µM, Tau fibril FP inconclusive
CCC(NC(=O)NNC(N)=S)(C(F)(F)F)C(F)(F)F	Sfp PPTase inh 45µM
CN(C)C(=S)Nn1c(-c2ccccc2)nc2ccccc2c1=O	none
Cc1ccc2[nH]c3nc(N/N=C/c4cccc(O)c4)nnc3c2c1	none (no result: Tau fluor cs, Tau ThT inhib, KDM4E inh, Tau fibril FP)
CSCC[C@H](NC(=O)[C@H](CC(C)C)NC(=O)[C@@H]1CCCN1C(=O)[C@H](Cc1ccccc1)NC(=O)[C@H](Cc1ccccc1)NC(=O)[C@@H]1CCC(=O)N1)C(N)=O	none (no result: Tau fluor cs, Tau ThT inhib, KDM4E inh, Tau fibril FP)
COc1cc(/C=N/NC(=O)C(Cc2c[nH]c3ccccc23)NC(=O)OCC(C)C)cc([N+](=O)[O-])c1OCc1ccccc1 (centres undefined)	Tau fluor cs inconclusive
COc1ccccc1CCNC(=O)C(=O)NCC(c1cccs1)S(=O)(=O)c1ccc(C)cc1 (centres undefined)	none (no result: FBPA coupling cs, Sfp PPTase inh, KDM4E inh)
CCC1=NNc2cccc3c(OC)ccc1c23	Tau fluor cs inconclusive, Tau ThT inhib 13µM, Sfp PPTase inh 32µM, KDM4E inh 5µM, Tau fibril FP inconclusive
O=C(NCCc1ccccc1)c1nn(-c2ccc(F)cc2)nc1CO	none (no result: FBPA coupling cs, Sfp PPTase inh, KDM4E inh)
CCOC(=O)C1CCN(C(c2cc3ccc(C)cc3[nH]c2=O)c2nnnn2C2CCCCC2)CC1 (centres undefined)	Tau ThT inhib inconclusive, Sfp PPTase inh 35.5µM, KDM4E inh inconclusive, Tau fibril FP inconclusive
COC(=O)CSc1nc2c(c(-c3ccco3)c1C#N)CCCC2	Tau ThT inhib inconclusive, Sfp PPTase inh 35µM, KDM4E inh inconclusive
[O-][n+]1cccc2c(Br)cc(Br)c(O)c21	Tau ThT inhib inconclusive
Cn1cc(-c2nc3cnc(Oc4cccc(Cl)c4)nc3n(C3CC3)c2=O)c2ccccc21	none (no result: Tau fluor cs, Tau ThT inhib, KDM4E inh, Tau fibril FP)
Cc1cnc(CNc2nc(-c3ccc(C(=O)N(C)C)cc3)nc3ccccc23)cn1	KDM4E inh inconclusive
CC(=O)c1cc2c(O)c(O)ccc2o1	Tau ThT inhib inconclusive, Sfp PPTase inh 56µM, KDM4E inh inconclusive
CCOc1ccc(Br)cc1C1C(C(=O)OC)=C(C)NC2=C1C(=O)c1ccccc12 (centres undefined)	Tau fluor cs 7.94µM[quencher], Tau ThT inhib 10µM (no result: FBPA coupling cs, Sfp PPTase inh, KDM4E inh)
COc1ccccc1N1CCN(Cc2ccc(O)c3ncccc23)CC1	Tau ThT inhib inconclusive
COc1ccc2cc(CNc3ccc(C)cc3)c(=O)n(CC(=O)Nc3cccc(Cl)c3C)c2c1	Tau fluor cs inconclusive (no result: FBPA coupling cs, Sfp PPTase inh, KDM4E inh)
O=c1ccc(N=Nc2ccccc2)ccc1O	Tau fluor cs inconclusive, Tau ThT inhib 4.5µM, KDM4E inh 5.6µM
COC/C=C/C1=CC2=CC(=O)C(C)(OC(=O)c3cccs3)C(=O)C2=CO1 (centres undefined)	none
N#CCCn1c(=O)c(-c2cccc(C#N)c2)nc2cnc(N3CCOCC3)nc21	none (no result: Tau fluor cs, Tau ThT inhib, KDM4E inh, Tau fibril FP)
C/C(=N\NC(N)=S)C1=CCC2C3CC[C@H]4CC(O)CC[C@]4(C)C3CC[C@]12C (some centres undefined)	Sfp PPTase inh 40µM (no result: Tau fluor cs, Tau ThT inhib, KDM4E inh, Tau fibril FP)
COCc1nnc(NC(=O)COc2ccc3c(c2)OCO3)s1	Sfp PPTase inh 56µM (no result: Tau fluor cs, Tau ThT inhib, KDM4E inh, Tau fibril FP)
COc1ccc(N2CSC3=C(C#N)C(c4cc(OC)c(OC)cc4OC)CC(=O)N3C2)c(OC)c1 (centres undefined)	Tau fluor cs inconclusive, FBPA coupling cs -48, Tau ThT inhib 8.9µM, Sfp PPTase inh 3.5µM, Tau fibril FP 13µM
COc1ccc(C(=O)Sc2nncc3ccccc23)cc1	Sfp PPTase inh 50µM
O=C(NC1=C(NC2CCS(=O)(=O)C2)C(=O)c2ccccc2C1=O)c1ccccc1 (centres undefined)	FBPA coupling cs -62, Sfp PPTase inh 35µM
CCNc1ncc2nc(-c3ccc(F)cc3)c(=O)n(Cc3ccc(F)cc3)c2n1	none (no result: Tau fluor cs, Tau ThT inhib, KDM4E inh, Tau fibril FP)
CCN(CC)S(=O)(=O)c1cc(OC)ccc1N=Nc1ccc(O)c2ncccc12	none (no result: Tau fluor cs, Tau ThT inhib, KDM4E inh, Tau fibril FP)
COc1cccc(NC(=O)c2ccc3nc(Cc4ccccc4)oc3c2)c1	Tau fluor cs inconclusive, Tau fibril FP inconclusive (no result: FBPA coupling cs, Sfp PPTase inh, KDM4E inh)
CC1(C)C(O)C=C[C@@]2(C)C1CC(=O)O[C@@]1(C)C3=CC(=O)OC(c4ccoc4)[C@]3(C)CCC21 (some centres undefined)	Tau ThT inhib inconclusive
Oc1ccc(CN2CCCCC2)nc1-c1ccccc1	KDM4E inh inconclusive
Cc1cccc(C(C)C)c1NC(=O)c1ccc2c(c1)CCN2S(C)(=O)=O	none (no result: FBPA coupling cs, Sfp PPTase inh, KDM4E inh)
CCS(=O)(=O)c1ccc(OC)c(N=Nc2ccc(O)c3ncccc23)c1	Tau ThT inhib inconclusive, KDM4E inh 18µM, Tau fibril FP inconclusive
O=C1c2c(O)cc(O)cc2O[C@H](c2ccc(O)c(O)c2)C1O (some centres undefined)	none (no result: Tau fluor cs, Tau ThT inhib, KDM4E inh, Tau fibril FP)
CCN1CCN(Cc2ccc(NC(=O)c3ccc(C)c(NC(=O)c4cccc(-c5cn[nH]c(=O)c5)c4)c3)cc2C(F)(F)F)CC1	none (no result: Tau fluor cs, Tau ThT inhib, KDM4E inh, Tau fibril FP)
COc1ccccc1C(=O)Nc1nnc(C)s1	none
Clc1ccc(CSc2nnc(-c3ccccn3)n2Cc2ccco2)c(Cl)c1	Sfp PPTase inh 50µM
O=C1CCCC=C1[C@@H](O)C1CCCCC1	none (no result: KDM4E inh)
COc1ccc2c(c1)C(=O)[C@H](OC(=O)NS(=O)(=O)c1ccc(C)cc1)[C@@H](c1ccc(OC)c(Br)c1)O2	none
Cc1cc(C(=O)Nc2sc3c(c2C#N)CCCC3)no1	Sfp PPTase inh 20µM
OC[C@@H]1O[C@@H](Oc2ccc(O)cc2)[C@H](O)[C@@H](O)[C@@H]1O	none (no result: Tau fluor cs, Tau ThT inhib, KDM4E inh, Tau fibril FP)
COC(=O)C1=C(C(=O)OC)[C@@H]2N(C)c3ccccc3[C@@]23C[C@@H](C(=O)OC)N(S(=O)(=O)c2ccc4c(c2)OCCN4C)C3=N1	none

From PubChem
